Results taken from PubChem BioAssay (NCATS).
Records with an inconclusive call do not appear. Entries that show only a call come without a potency. Calls of active or inactive are those of the source. Calls follow the shape of the dose curve; as a rule, active = well fitted curve in the direction sought with a large enough effect; inconclusive = small, poorly fitted or top-dose-only effect, or another doubt; inactive = no such curve, though single readings can be large; an effect the other way counts as inactive or inconclusive.

Experiments:
[1] = Quantitative highthroughput screen to assess conditional lethalithy of NOMO1 cells grown in RPMI1640 with untreated serum (RPMI+s) (AID 1963876); also: nearly all actives have a fitted effect of over 35% in size; also: potency is read from the fitted curve at half-maximal effect
Procedure, shortened: (§1)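 Each medium arm—HPLM with 10% dialyzed FBS, or RPMI1640 with 5 mM glucose and 10% untreated or dialyzed FBS—was screened against an 11-point, 3-fold compound titration for 48 h at 37 °C, with CellTiter-Glo luminescence as endpoint.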

[2] = Quantitative highthroughput screen to assess conditional lethalithy of NOMO1 cells grown in RPMI1640 with dialyzed fetal bovine serum (RPMI+ds) (AID 1963877); also: nearly all actives have a fitted effect of over 30% in size; also: potency is read from the fitted curve at half-maximal effect; as to viability: series mostly up to about 46 µM
Procedure, shortened: as §1

[3] = Quantitative highthroughput screen to assess conditional lethalithy of NOMO1 cells grown in Human Plasma-Like Medium with dialyzed fetal bovine serum (HPLM+ds) (AID 1963878); also: nearly all actives have a fitted effect of over 35% in size; also: potency is read from the fitted curve at half-maximal effect
Procedure, shortened: as §1

[4] = Quantitative highthroughput screen to assess conditional lethalithy of P12 Ichikawa cells grown in RPMI1640 with dialyzed fetal bovine serum (RPMI+ds) (AID 1963880); conditions: Potency: P12-Ichikawa viability; also: nearly all actives have a fitted effect of over 35% in size; also: potency is read from the fitted curve at half-maximal effect
Procedure, shortened: as §1

[5] = Quantitative highthroughput screen to assess conditional lethalithy of SEM cells grown in Human Plasma-Like Medium with dialyzed fetal bovine serum (HPLM+ds) (AID 1963882); also: nearly all actives have a fitted effect of over 35% in size; also: potency is read from the fitted curve at half-maximal effect; as to viability: series mostly up to about 46 µM
Procedure, shortened: as §1

[6] = Quantitative highthroughput screen to assess conditional lethalithy of SEM cells grown in RPMI1640 with unreated serum (RPMI+s) (AID 1963883); also: nearly all actives have a fitted effect of over 35% in size; also: potency is read from the fitted curve at half-maximal effect
Procedure, shortened: as §1

[7] = Quantitative highthroughput screen to assess conditional lethalithy of SEM cells grown in RPMI1640 with dialyzed fetal bovine serum (RPMI+ds) (AID 1963884); also: nearly all actives have a fitted effect of over 35% in size; also: potency is read from the fitted curve at half-maximal effect; as to viability: series mostly up to about 46 µM
Procedure, shortened: as §1

[8] = Quantitative highthroughput screen to assess conditional lethalithy of P12 Ichikawa cells grown in Human Plasma-Like Medium with dialyzed fetal bovine serum (HPLM+ds) (AID 1963879); conditions: Potency: viability
Procedure, shortened: as §1

[9] = Quantitative highthroughput screen to assess conditional lethalithy of P12 Ichikawa cells grown in RPMI1640 with untreated serum (RPMI+s) (AID 1963881); conditions: Potency: viability; also: nearly all actives have a fitted effect of over 35% in size; also: potency is read from the fitted curve at half-maximal effect; as to viability: series mostly up to about 46 µM
Procedure, shortened: as §1

[10] = Viability qHTS for spleen associated tyrosine kinase inhibitor (SYKi) drug resistant MV4-11 cells (AID 1963824)
Procedure, shortened: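 SYK-inhibitor-resistant MV4-11 AML cells were seeded at 500 per well onto compound and cultured 72 hours (37 °C, 5% CO2). CellTiter-Glo was then added, and after 10 min at room temperature, luminescence gave viability.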

[11] = Cellular viability qHTS for adrenocortical cancer (ACC) cell line SW-13 (AID 1963989); conditions: SW-13 ACC cells viability, CellTiter-Glo, 48 h; activity (max response): hits give low values; also: nearly all actives have a fitted effect of over 65% in size; also: potency is read from the fitted curve at half-maximal effect;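 as to activity (max response): cells grown in serum-free medium with ITS supplement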
Procedure, shortened: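 Viability was read as CellTiter-Glo luminescence after 48 h compound treatment (up to 46 uM final) of SW-13 cells grown serum-free; titration curves were fit with a four-parameter logistic model to give IC50 and efficacy.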

[12] = Cellular viability qHTS for adrenocortical cancer (ACC) cell line NCI-H295R (AID 1963990); also: nearly all actives have a fitted effect of over 60% in size; also: potency is read from the fitted curve at half-maximal effect
Procedure, shortened: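 CellTiter-Glo ATP luminescence, read 48 h after compound addition, measured viability of NCI-H295R adrenocortical cells grown serum-free with ITS. Final concentrations spanned up to 46 uM. Data normalized to DMSO and doxorubicin, fitted for IC50 and maximal response.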

SMILES: CC=C(C)C(=O)O[C@H]1C(C)=C2[C@@H]3OC(=O)[C@@](C)(O)[C@@]3(O)[C@@H](OC(=O)CCC)C[C@](C)(OC(C)=O)[C@@H]2[C@@H]1OC(=O)CCCCCCC
- Potency [1]: 0.0935 µM (active)
- Potency [2]: 0.0662 µM (active)
- Potency [3]: 0.0662 µM (active)
- Potency [4]: 0.132 µM (active)
- Potency [5]: 0.059 µM (active)
- Potency [6]: 0.0332 µM (active)

SMILES: CO[C@H]1CCC(O[C@H]2C[C@H]([C@]3(C)CC[C@]4(C[C@H](O)[C@@H](C)[C@@H]([C@@H](C)C=C(C)C(=O)[C@H](C)C[C@H](C)C(=O)O)O4)O3)O[C@]3(O[C@@H]([C@H]4O[C@@](O)(CO)[C@H](C)C[C@H]4C)C[C@H]3C)[C@H]2C)O[C@H]1C (stereo not given in full)
- Potency [1]: 18.7 µM (active)
- Potency [6]: 1.87 µM (active)
- Potency [7]: 1.32 µM (active)

SMILES: c1cc2c(cc1[C@H]1OC[C@H]3[C@H]1CO[C@H]3c1ccc3c(c1)OCO3)OCO2
- Potency [1]: inactive
- Potency [8]: inactive
- Potency [9]: inactive

SMILES: C[C@@H]1[C@H](O)[C@@H](C)C=CC=CCCC=CC=CC=CC=C[C@H](O[C@H]2O[C@@H](C)[C@H](O)[C@@H](N)[C@@H]2O)CC2O[C@](O)(C[C@@H](O)[C@H](O)CC[C@@H](O)C[C@@H](O)C[C@@H](O)CC(=O)O[C@H]1C)C[C@H](O)[C@H]2C(=O)O
- Potency [1]: inactive
- Potency [8]: inactive
- Potency [9]: inactive
- Potency [5]: inactive

SMILES: COc1ccc2c(c1)CN(C)CC2c1ccc(Cl)c(Cl)c1 (stereo not given)
- Potency [2]: 9.35 µM (active)
- Potency [3]: 3.32 µM (active)
- Potency [9]: inactive

SMILES: C[C@]12Cc3cn[nH]c3C[C@@H]1CC[C@@H]1[C@H]2CC[C@@]2(C)[C@H]1CC[C@]2(C)O
- Potency [1]: inactive
- Potency [2]: inactive
- Potency [3]: inactive
- Potency [8]: inactive
- Potency [9]: inactive
- Potency [7]: inactive

SMILES: C[C@@H]1CC[C@@]2(OC1)O[C@H]1C[C@H]3[C@@H]4CC=C5C[C@@H](O[C@@H]6O[C@H](CO)[C@@H](O[C@@H]7O[C@@H](C)[C@H](O)[C@@H](O)[C@@H]7O)[C@H](O)[C@@H]6O[C@@H]6O[C@@H](C)[C@H](O)[C@@H](O)[C@@H]6O)CC[C@]5(C)[C@@H]4CC[C@]3(C)[C@@H]1[C@H]2C
- Potency [2]: 23.5 µM (active)

SMILES: Oc1ccc2c3c1O[C@H]1c4[nH]c5c(c4C[C@@]4(O)[C@@H](C2)N(CC2CC2)CC[C@]314)C[C@@]1(O)[C@H]2Cc3ccc(O)c4c3[C@@]1(CCN2CC1CC1)[C@H]5O4
- Potency [2]: inactive
- Potency [3]: inactive
- Potency [4]: inactive
- Potency [7]: inactive

SMILES: CC(O)=C(C#N)C(=O)Nc1cc(Br)ccc1Br
- Potency [2]: inactive
- Potency [8]: inactive
- Potency [4]: inactive

SMILES: C=C[C@@H]1CN2CCC1C[C@H]2[C@H](O)c1ccnc2ccccc12 (stereo not given in full)
- Potency [1]: inactive
- Potency [8]: inactive

SMILES: CC[n+]1c(-c2ccccc2)c2cc(N)ccc2c2ccc(N)cc21
- Potency [10]: 4.22 µM (active)
- Potency [11]: 5.17 µM (active)
- Potency [12]: 14.6 µM (active)

SMILES: CCN1C[C@]2(OC(=O)c3ccccc3NC(C)=O)CC[C@H](OC)[C@@]34[C@H]5CC6[C@@H](OC)C[C@](O)(C(C[C@@H]23)[C@@H]14)[C@@]5(O)[C@@H]6OC
- Potency [2]: inactive
- Potency [8]: inactive
- Potency [9]: inactive
- Potency [5]: inactive
- activity (max response) [11]: -5.39% (inactive)
- Potency [12]: inactive

SMILES: C=C[C@@H]1CN2CCC1C[C@@H]2[C@@H](O)c1ccnc2ccccc12 (stereo not given in full)
- Potency [2]: inactive
- Potency [3]: inactive
- Potency [9]: inactive
- Potency [5]: inactive

SMILES: CC(N[C@H]1C[C@H]1c1ccccc1)c1ccc2c(c1)OCCO2 (stereo not given in full)
- Potency [2]: inactive
- Potency [3]: inactive
- Potency [9]: inactive
- Potency [6]: inactive

SMILES: CCCCCCCCCCCCCCCC[N+](C)(C)C
- Potency [10]: 1.19 µM (active)
- Potency [11]: 7.31 µM (active)
- Potency [12]: 8.2 µM (active)

SMILES: CC1=NN=C(c2ccc(N)cc2)c2cc3c(cc2C1)OCO3
- Potency [1]: inactive
- Potency [5]: inactive

SMILES: COc1cc2cc(c1Cl)N(C)C(=O)C[C@H](OC(=O)C(C)C)[C@]1(C)O[C@H]1[C@H](C)[C@@H]1C[C@@](O)(NC(=O)O1)[C@H](OC)C=CC=C(C)C2
- Potency [2]: inactive
- Potency [9]: inactive
- Potency [5]: inactive
- Potency [6]: inactive

SMILES: O=C1CCC[C@@H]2[C@H]3CCCN4CCC[C@@H](CN12)[C@@H]34
- Potency [4]: inactive

SMILES: C[C@@]12OC(=O)[C@]1([C@@H](O)[C@@H]1C=CCCC1)NC(=O)[C@H]2CCCl
- Potency [2]: 0.209 µM (active)
- Potency [4]: 0.187 µM (active)
- Potency [9]: 0.235 µM (active)
- Potency [5]: 0.0526 µM (active)
- Potency [7]: 0.0469 µM (active)

SMILES: C[C@]12CC[C@H](O)CC1=CC[C@H]1[C@H]3CCC(=O)[C@@]3(C)CC[C@@H]12
- Potency [2]: inactive
- Potency [4]: inactive

SMILES: O=C(NCC1CCOCC1)c1cnc(Nc2ccc(Cl)cc2Cl)nc1C(F)(F)F
- Potency [2]: inactive
- Potency [8]: inactive
- Potency [5]: inactive
- Potency [7]: inactive
- activity (max response) [11]: -11.7% (inactive)
- Potency [12]: inactive

SMILES: Cc1ccccc1-n1c(Cn2ncc3c(N)ncnc32)nc2cccc(C)c2c1=O
- Potency [2]: 0.833 µM (active)
- Potency [9]: 2.64 µM (active)
- Potency [5]: inactive
- activity (max response) [11]: 2.46% (inactive)

SMILES: c1ccc(CCCN2CCN(CCOC(c3ccccc3)c3ccccc3)CC2)cc1
- Potency [8]: inactive

SMILES: CCCN1CCO[C@@H]2c3cc(O)ccc3OC[C@@H]21
- Potency [4]: 26.4 µM (active)

SMILES: COC1(CS(=O)c2ccccc2)CCN(CCc2c[nH]c3ccc(F)cc23)CC1 (stereo not given)
- Potency [2]: inactive
- Potency [5]: inactive
- activity (max response) [11]: -19.4% (inactive)
- Potency [12]: inactive
